From PubChem BioAssay (Tox21) come the findings set out here.

Inconclusive results are not listed. The source holds several records for some structures; these can differ, active in one and inactive in another. Calls of active or inactive are those of the source. Unless noted, the call rests on the fitted dose curve; in most records, active means well fitted curve in the direction sought with a large enough effect in the repeat runs; inconclusive means weak or mixed curves; inactive means no such curve, though single readings can be large; an effect the other way counts as inactive or inconclusive.

Assay [1] can be described thus: qHTS assay to identify small molecule agonists of the vitamin D receptor (VDR) signaling pathway - cell viability counter screen (AID 743224). Further: series mostly up to about 63 µM; nearly all actives have a fitted effect of over 50% in size. Put shortly:
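VDR-bla cell line, quantitative HTS format; 16 h compound incubation (37C, 5% CO2); ATP-based CellTiter-Glo luminescence measured in the reporter assay wells.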
A general note: In qHTS, concentration-response curves come from the screen itself.

The nature of assay [2]: qHTS assay to identify small molecule agonists of the NFkB signaling pathway (AID 1159509; active means well fitted curve in the direction sought with a large enough effect in the signal ratio in the repeat runs, not every such curve was filed as active; the % refers to the signal ratio; further: series mostly up to about 61 µM). Put shortly:
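NFkB-bla ME-180 cells carry a beta-lactamase reporter under an NF-kB response element. They were plated overnight, then exposed to compounds for 5 h at 37 C. Read-out is LiveBLAzer FRET after 1.5 hr at room temperature (405 nm excitation; 460/530 nm emission).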

Assay [3] is described as follows: qHTS assay to identify small molecule agonists of the NFkB signaling pathway - cell viability counter screen (AID 1159515; calls by dose curve; further: series mostly up to about 61 µM; nearly all actives have a fitted effect of over 55% in size). Put shortly: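 Viability in NFkB-bla ME-180 cells was measured by CellTiter-Glo luminescence, 30 min room temperature, in wells already treated 5 hr with compounds and read for reporter FRET.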
Assay [4] in a line: qHTS assay to identify small molecule agonists of the endoplasmic reticulum stress response signaling pathway (AID 1159516; active means well fitted activation curve with a large enough effect in the signal ratio in the repeat runs, not every such curve was filed as active; the % refers to the signal ratio). A digest of the protocol:
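ER stress element reporter (bla) in HeLa. 1,500 cells/well, overnight attachment; 5 hr compound; 2 hr RT substrate; dual-emission fluorescence.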

Assay [5] can be described thus: qHTS assay to identify small molecule agonists of the endoplasmic reticulum stress response signaling pathway - cell viability counter screen (AID 1159517; calls by dose curve; further: series mostly up to about 61 µM; nearly all actives have a fitted effect of over 50% in size). A digest of the protocol: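 HeLa cells carrying an ESRE-driven beta-lactamase reporter receive compound for 5 hr at 37 C. Cell viability is then gauged with CellTiter-Glo by luminescence, 30 min at room temperature.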

Assay [6] can be described thus: qHTS assay to identify small molecule antagonists of the retinoid-related orphan receptor gamma (ROR-gamma) signaling pathway - cell viability counter screen (AID 1159520). Further: nearly all actives have a fitted effect of over 50% in size. Further: potency means the concentration at half of the fitted maximal effect. A digest of the protocol: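 Cytotoxicity was read from cellular ATP (CellTiter-Glo luminescence) after 16 hr at 37 C with 1 uM doxycycline induction. The inducer was added 2 hr after compound transfer to Tet-on ROR gamma CHO cells.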

The target in assay [7] is Nuclear receptor ROR-gamma (Homo sapiens) (UniProt P51449). Nature of the assay: qHTS assay to identify small molecule antagonists of the retinoid-related orphan receptor gamma (ROR-gamma) signaling pathway (AID 1159521; further: nearly all actives have a fitted effect of over 50% in size; further: potency means the concentration at half of the fitted maximal effect). Put shortly:
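CHO Tet-on RORγ, RORE-luc reporter. Cpd 2 h pre-incubation, then dox hyclate 1 uM final, 16 h, 37 C/5% CO2. ONE-Glo luminescence; decrease = antagonist.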

Assay [8] is described as follows: qHTS assay to identify small molecule agonists of the AP-1 signaling pathway - cell viability counter screen (AID 1159525; calls by dose curve; further: nearly all actives have a fitted effect of over 55% in size; further: potency means the concentration at half of the fitted maximal effect). Put shortly:
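Luminescent ATP readout (Cell Titer Glo, 30 min RT), normalised to DMSO and tetra n-octyl ammonium bromide controls. Cells were ME-180 AP-1-bla in 0.5% dialyzed FBS Opti-MEM, with a 5 h, 37 °C compound exposure.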

Assay [9] is described as follows: qHTS assay to identify small molecule agonists of the AP-1 signaling pathway (AID 1159526; calls by dose curve).
Assay [10] concerns the target Retinoic acid receptor RXR-alpha (Homo sapiens) (UniProt P19793). The experiment in a line: qHTS assay to identify small molecule agonists of the RXR signaling pathway (AID 1159527; calls by dose curve; further: nearly all actives have a fitted effect of over 35% in size; further: potency means the concentration at half of the fitted maximal effect). A digest of the protocol: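 Read-out: beta-lactamase FRET ratio (405 nm excitation, 460 and 530 nm emission) after 2 hr substrate loading at room temperature. Cells were RXR-alpha-UAS-bla HEK 293T treated with compounds for 16 hr in 2% charcoal-stripped FBS medium.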

Assay [11] in a line: qHTS assay to identify small molecule agonists of the RXR signaling pathway - cell viability counter screen (AID 1159529). Further: nearly all actives have a fitted effect of over 50% in size. Further: potency means the concentration at half of the fitted maximal effect. Put shortly: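 HEK 293T RXRa-bla cells, 2% CS-FBS; 5 h settle; cpd 16 h 37 C, 5% CO2; CellTiter-Glo 30 min RT, luminescence. Tetraoctyl ammonium bromide as positive control.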
Assay [12] can be described thus: qHTS assay to identify small molecule antagonists of the retinoid acid receptor (RAR) signaling pathway - cell viability counter screen (AID 1159551). Further: nearly all actives have a fitted effect of over 35% in size. A digest of the protocol: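 Following overnight attachment, C3RL4 reporter cells received DMSO-dissolved compounds and then retinol (1 uM final). Six hours later at 37 C, ATP content was measured by CellTiter-Glo luminescence.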

Assay [13] is described as follows: qHTS assay to identify small molecule antagonists of the retinoic acid receptor (RAR) signaling pathway (AID 1159552; further: nearly all actives have a fitted effect of over 50% in size). Put shortly:
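Cells of the C3RL4 line were seeded, incubated overnight, then dosed with compounds in DMSO followed immediately by retinol (1 uM final). Six hours later luciferase detection reagent went in; signal was measured after 30 min at RT.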

Assay [14] is described as follows: qHTS assay to identify small molecule agonists of the retinoic acid receptor (RAR) signaling pathway (AID 1159553). Put shortly: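 Cell line C3RL4, RARE luciferase reporter. Treatment: compounds in DMSO, 6 hr, 37 C, 5% CO2, after overnight plating. Detection: luminescence, 30 min RT after reagent.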
A short description of assay [15]: qHTS assay to identify small molecule antagonists of the vitamin D receptor (VDR) signaling pathway - cell viability counter screen (AID 743225). Further: nearly all actives have a fitted effect of over 50% in size. Put shortly: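 Read-out: CellTiter-Glo luminescence measured 30 min after reagent addition at room temperature. Cells were VDR-bla HEK 293T exposed 16 h at 37C, 5% CO2, to compound with 3 nM final calcitriol agonist.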

Retinoic acid receptor RXR-alpha (Homo sapiens), sequence (P19793 whole entry, looked up): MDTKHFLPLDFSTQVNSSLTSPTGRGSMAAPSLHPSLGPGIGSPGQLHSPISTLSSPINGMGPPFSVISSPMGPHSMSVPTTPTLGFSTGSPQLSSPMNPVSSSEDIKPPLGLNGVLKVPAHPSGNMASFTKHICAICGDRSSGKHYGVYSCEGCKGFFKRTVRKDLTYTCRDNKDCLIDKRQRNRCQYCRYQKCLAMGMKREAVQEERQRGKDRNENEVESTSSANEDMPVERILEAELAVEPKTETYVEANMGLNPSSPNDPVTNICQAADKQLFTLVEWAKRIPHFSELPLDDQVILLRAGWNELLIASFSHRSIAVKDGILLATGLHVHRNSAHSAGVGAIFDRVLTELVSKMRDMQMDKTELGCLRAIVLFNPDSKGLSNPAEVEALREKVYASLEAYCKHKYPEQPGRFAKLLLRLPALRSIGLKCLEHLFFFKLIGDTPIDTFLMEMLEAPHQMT

For `NC(=O)NNc1ccccc1`, the Potency result in [1], in assay [5], in [6], in assay [7], in [8] and in [9] was “inactive” throughout. Also, the Potency result in assay [10], in assay [11], in [12], in assay [13] and in assay [14] was “inactive” in each case. Further, the compound was called inactive in [2], in [3] and in [4].

With `COC(=O)c1ccc(C(=O)OC)cc1`, the Potency entry in [1], in assay [15], in assay [5], in assay [6], in [9] and in [10] was “inactive” throughout. Also, the Potency result in assay [12], in [13] and in [14] was “inactive” each time. The outcome in [2], in assay [3] and in assay [4] was inactive. The Potency in assay [7] is 1.96 µM (active) and inactive; in [8], 12.5 µM (active) and inactive; in assay [11], 15.7 µM (active) and inactive.

As for `OC[C@@H](O)[C@@H](O)[C@H](O)[C@@H](O)CO`, the Potency result in assay [1], in [15], in [5], in [6], in assay [7] and in [8] was “inactive” each time. Also, the Potency entry in [9], in assay [10], in assay [11], in assay [12], in assay [13] and in [14] was “inactive” in each case. The outcome in assay [2], in assay [3] and in assay [4] was inactive.

As for `Cc1ccc(N)c(S(=O)(=O)O)c1`, the Potency entry in assay [1], in assay [15], in [5], in assay [6], in assay [7] and in [8] was “inactive” each time. The Potency result in [9], in assay [10], in assay [11], in assay [12], in assay [13] and in [14] was “inactive” in each case. Moreover, the outcome in [2], in assay [3] and in assay [4] was inactive.

Consider `OC[C@@H](O)[C@H](O)[C@H](O)[C@@H](O)CO`, for which the Potency entry in [1], in [15], in assay [5], in [6], in [7] and in [8] was “inactive” in each case. The Potency result in assay [9], in assay [10], in assay [11], in assay [12], in assay [13] and in assay [14] was “inactive” throughout. Also, the outcome in [2], in assay [3] and in [4] was inactive.

Take `CC(C)Cc1ccccc1`: the Potency entry in assay [1], in assay [15], in assay [5], in assay [6], in assay [7] and in [8] was “inactive” in each case. Besides, the Potency entry in [9], in assay [10], in assay [11], in assay [12], in assay [13] and in [14] was “inactive” each time. Also, the outcome in assay [2], in assay [3] and in [4] was inactive.

In the case of `O=C(Cl)c1c(Cl)c(Cl)c(C(=O)Cl)c(Cl)c1Cl`, the Potency entry in [1], in assay [15], in assay [5], in [6], in [7] and in [8] was “inactive” in each case. Besides, the Potency entry in assay [9], in assay [10], in assay [11], in [12], in [13] and in assay [14] was “inactive” each time. Moreover, the outcome in [2], in assay [3] and in assay [4] was inactive.

As to `CC(C)(N=C=O)c1cccc(C(C)(C)N=C=O)c1`, the Potency result in [1], in assay [15], in assay [5], in [6], in assay [7] and in assay [8] was “inactive” throughout. Also, the Potency entry in [9], in assay [10], in [11], in assay [12], in assay [13] and in [14] was “inactive” in each case. Besides, the call in assay [2], in assay [3] and in [4] was inactive.

For the compound `CCc1ccccc1O`, the Potency entry in assay [1], in assay [5], in assay [8], in assay [9], in assay [11] and in assay [12] was “inactive” in each case. The Potency entry in [13] and in [14] was “inactive” in each case. For the same compound, the outcome in assay [2], in assay [3] and in assay [4] was inactive. For the same compound, the Potency in assay [6] is 60.8 µM (active) and inactive; in [7] it was 30.5 µM (active) and inactive; in assay [10], 5.47 µM (active) and inactive.
